Most compounds without a hit are left out; they make up all but 3.7% or so of the library.
BoNT-A LC inh2 – inhibitors of Botulinum neurotoxin A light chain protease. multiplex microsphere protease substrate cleavage, flow cytometry. inhibition, % at 10 µM. 360,000 tested, 0.17% active. AID 588499; note: plate controls were buffer without enzyme for full effect and enzyme alone for no effect
Bead autofluor – counter-screen for toxin protease inhibitors: compound fluorescence. AID 624483. fluorescence intensity (test concentration not listed). compound autofluorescence counterscreen, microsphere flow cytometry; stronger effect = higher value. 360,000 tested, 3.1% active; in the data active = fluorescence intensity above about 16000; inconclusive = no clear call, values can overlap the other calls
BJeLR lethal – kills HRASV12-expressing BJeLR cells; BJeLR (HRASV12) viability, CellTiter-Glo ATP luminescence, 48 h; inhibition, % (no concentration beside the values); 300,000 tested, 0.17% active; AID 1554; in the data active = inhibition above about 50%; inconclusive = no clear call, values can overlap the other calls
BoNT-F LC inh – BoNT F light chain protease inhibition. Multiplex microsphere protease cleavage assay, flow cytometry. inhibition, % at 10 µM. 360,000 tested, 0.22% active. AID 588497; in the data active = inhibition above about 35%, passing the limit was not always enough; inconclusive = no clear call, values can overlap the other calls; note: plate controls were buffer without enzyme for full effect and enzyme alone for no effect
BH1578 lux ind – quorum light induction in luxS cqsA deficient V. cholerae; 350,000 tested, 0.16% active; V. cholerae BH1578 lux reporter, luminescence, 6 h; activation, % at 18.7 µM; AID 588436; in the data active = activation mostly above about 9.7%, no sharp cut-off; inconclusive = no clear call, values can overlap the other calls; inactive = mostly below about 3.7%
Anthrax LF inh2 – anthrax lethal factor protease inhibition. AID 588501. inhibition, % at 10 µM. multiplex microsphere protease cleavage assay, LF. P15917. 360,000 tested, 0.12% active; note: plate controls were buffer without enzyme for full effect and enzyme alone for no effect
An asterisk follows results filed as active; i = inactive; ? = inconclusive; nt = no result given. Cut-off read from the data, not from the text of the source, unless noted: active = inhibition above about 30%; inconclusive = no clear call, values can overlap the other calls; inactive = below that.

SMILES	BoNT-A LC inh2	Bead autofluor	BJeLR lethal	BoNT-F LC inh	BH1578 lux ind	Anthrax LF inh2
Cc1ccc(S(=O)(=O)N2C[C@H]3C(=O)C[C@@H](c4ccccc4)N(S(=O)(=O)c4ccc(C)cc4)[C@H]3C[C@H]2c2ccccc2F)cc1	0	4372	nt	-1	nt	-6
Cc1c(CC(=O)O)c(=O)oc2c(C)c(OCc3ccc(F)cc3Cl)ccc12	2	3385	11	35*	0	9
CCOC1(OCC)OC(c2ccccc2)=C(C#N)C(C=Cc2ccccc2)C1(OCC)OCC (configuration not stated)	0	3973	nt	8	-3	-5
CN1N=C(N)c2cn(C3OC(COP(=O)(O)O)C(O)C3O)c3ncnc1c23 (configuration not stated)	0	2960	nt	-9	50*	-2
COc1nc(NC(C)(C)C)nc(Oc2ccc(=O)n(-c3ccccc3)n2)n1	0	21751*	0	-1	i	0
COc1cc(OC)cc(C(=O)NCc2ccc3c(c2)OCO3)c1	-1	3997	-2	?	i	9
Cc1ccc2nc3c(cc(C(=O)NCC4CCCO4)c(=N)n3CC3CCCO3)c(=O)n2c1 (configuration not stated)	1	3882	-11	2	0	33*
COc1ccccc1-c1cnc(C(O)c2ccc(C)cc2)[nH]1 (configuration not stated)	0	3650	nt	-5	i	-3
CCCN(CCC)C(=O)CC(c1ccccc1)c1ccc(C)cc1O (configuration not stated)	1	22025*	-11	2	-2	-1
O=C(NCCN1CCN(Cc2ccccc2Cl)CC1)Nc1ccccc1	2	23034*	-7	1	i	1
O=C(c1cc(-c2cccs2)on1)N1CCOCC1	-2	21693*	4	-6	0	0
CCCNC(=O)C1(C)CCCN(C(=O)COc2ccc(Cl)cc2Cl)C1 (configuration not stated)	0	3472	nt	1	i	-4
CN(C)CCOC(=O)c1ccc2[nH]c3c(c2c1)CSCC3	2	5056	-4	-27	-1	-9
CCN1CCCC1CNC(=O)c1cc2c(C)nc3ccccc3c2o1 (configuration not stated)	7	17361*	-12	9	-1	-6
COc1cccc(CNC(=O)[C@@H]2CCCN2C(=O)[C@H]2CCCCN2C(=O)c2cccc(Cl)c2)c1	1	5686	nt	-4	nt	8
CCc1c(C)nc2cc(-c3ccccc3)[nH]n2c1=O	2	3383	-9	36*	0	-4
C[n+]1cn(CC(O)COCc2ccccc2)c2ccccc21 (configuration not stated)	0	10066	-6	-2	-3	0
COc1cccc2cc(C(=O)CC3(O)C(=O)N(Cc4ccccc4)c4ccccc43)c(=O)oc12 (configuration not stated)	0	20419*	3	-1	-6	-3
Nc1[nH]ncc1-c1ccc(Cl)cc1	-1	4614	13	-4	1	-4
CCOc1ccc(Nc2nc(NCCN3CCOCC3)nc(OC)n2)cc1	?	22883*	0	0	0	-3
Cc1ccc(Cn2c(-n3nc(C)cc3C)nc3c2c(=O)[nH]c(=O)n3C)cc1	3	22348*	-13	3	1	-5
COc1ccc(N(CC(=O)Nc2cccc(C)c2C)S(=O)(=O)c2c(C)[nH]c(=O)[nH]c2=O)cc1	0	4166	-6	-2	0	-5
OC(Cn1c2ccccc2c2ccccc21)C[n+]1cccc2ccccc21 (configuration not stated)	?	20032*	1	-19	0	-3
COc1cccc(N/C(SC)=C(/C#N)C(=O)NCc2cccs2)c1	-1	3486	-21	-6	-1	-4
N/C(=N\OC(=O)C12CC3CC(CC(C3)C1)C2)c1ccccc1	5	17662*	-12	5	i	-10
SMILES	BoNT-A LC inh2	Bead autofluor	BJeLR lethal	BoNT-F LC inh	BH1578 lux ind	Anthrax LF inh2
Cc1cccc(C(=O)OCC(=O)c2ccc3c(c2)NC(=O)CO3)c1	0	3343	nt	-6	-1	-3
O=C(Nc1ccc(Cl)c(C(F)(F)F)c1)C1CCCN(S(=O)(=O)c2cnc[nH]2)C1 (configuration not stated)	-1	20180*	5	-4	i	-3
O=C(O)c1ccccc1NCN1C(=O)C2CC=C(Cl)CC2C1=O (configuration not stated)	-4	24033*	-1	-4	i	-4
O=C(Nc1ccc(Oc2ccccc2)nc1)[C@H]1O[C@@H](n2ccc(=O)[nH]c2=O)[C@H](O)[C@@H]1O	0	5562	nt	-4	nt	2
Cc1ccsc1C(=O)N1CCC1(C)C(=O)Nc1ccc2c(c1)OCCO2 (configuration not stated)	0	3559	nt	-1	4	-6
CC(C)c1nnc(NC(=O)C2CCCCC2)s1	-1	4719	5	-18	-1	-10
CSc1ncc(C(=O)Nc2ccccc2C)c(C)n1	1	3901	1	9	1	-11
O=C(c1cc(-c2ccccc2)on1)N(Cc1cccnc1)C(c1ccccn1)c1nc2ccccc2[nH]1 (configuration not stated)	-1	4334	nt	-10	nt	7
Cc1ccc2nc(C(F)(F)F)c(C#N)c(N)c2c1	?	23566*	12	0	i	-1
COc1ccc(OC)c(C(O)c2ncc(-c3cccc4ccccc34)[nH]2)c1 (configuration not stated)	0	2840	nt	1	-4	-1
Cc1ccc(S(=O)(=O)N2CCN(S(=O)(=O)N3CCOCC3)CC2)cc1C	0	16305*	3	4	1	-3
Cc1c(C(=O)NCCc2ccccc2)oc2ccccc12	-3	4842	-2	-8	0	-5
N#CCCN(CCC#N)C(=O)c1ccc2c(c1)OCO2	3	20717*	-11	4	-11	-4
COc1ccc(Cl)cc1N(CC(=O)Nc1cccc(SC)c1)S(C)(=O)=O	4	21540*	-5	4	0	-6
COc1ccccc1NC(=O)COC(=O)Cn1c(C)csc1=O	-1	3158	nt	2	-3	4
O=C(CCl)NC(Cc1ccccc1)C(=O)OCC(=O)c1ccc(-c2ccccc2)cc1 (configuration not stated)	0	3796	nt	2	i	1
CC(C)(C)NC(=O)C(c1ccco1)N(C(=O)Cn1nnc(-c2ccc(F)cc2)n1)c1cccc(F)c1 (configuration not stated)	0	22593*	1	1	-1	-1
C[C@@H]1CN([C@@H](C)CO)C(=O)c2cc(Br)cnc2O[C@H]1CN(C)C(=O)Nc1ccccc1	0	3301	nt	2	i	-3
CCn1nnc(NC(=O)Cc2ccc(Cl)cc2)n1	0	4364	4	-2	-1	-1
O=C(O)c1cccc(NC(=O)C2C3C=CC(C3)C2C(=O)O)c1 (configuration not stated)	nt	nt	-1	nt	i	nt
C[C@@H]1CN([C@@H](C)CO)C(=O)c2cc(Br)cnc2O[C@H]1CN(C)S(=O)(=O)c1cccs1	0	2878	nt	-1	0	-2
CN(C)C(=O)CSc1nnc(CCNC(=O)OC(C)(C)C)o1	0	22750*	6	4	2	-3
O=C(c1cc2ccccc2o1)N1CCN(S(=O)(=O)c2c(F)cccc2F)CC1	-54	20189*	nt	-84	-1	-14
Fc1ccc(CNC2CN3CCC2CC3)cc1 (configuration not stated)	1	3452	-2	-11	i	-8
